The text below walks through data of PubChem BioAssay (EPA / NIEHS).

Read-out in experiment [1]: Monocyte Chemoattractant Protein-1 (MCP1), CCL2 (gene 6347)
Briefly: BSK_SAg_MCP1: BioMAP Diversity Plus: SAg Assay for Monocyte Chemoattractant Protein-1 (MCP1) Biomarker Activity (AID 2283090). The settings on record: primary human HUVEC with PBMC; actives raise or lower the signal. Summed up:
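MCP-1 levels in the endothelial–PBMC SAg co-culture were quantified by ELISA at 24 h post-dosing; both increases and decreases versus DMSO scored. Cytotoxicity monitored by SRB total protein in parallel cultures.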

Read-out in experiment [2]: E-selectin (Homo sapiens) (UniProt P16581)
Nature of the experiment: BSK_SAg_Eselectin: BioMAP Diversity Plus: SAg Assay for Eselectin Biomarker Activity (AID 2283091). Particulars: primary human HUVEC with PBMC; actives raise or lower the signal. Summed up:
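Endpoint values derive from bidirectional fitting relative to DMSO, using ELISA-measured E-selectin in a human vascular co-culture (umbilical vein endothelium plus PBMC) sampled 24 h after dosing.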

A short description of experiment [3]: BSK_SAg_PBMCCytotoxicity: PBMC Cytotoxicity Assessment in the BioMAP Diversity Plus: SAg Assay (AID 2283093).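 Further: PBMC viability measured as Alamar Blue reduction fluorescence at 546/580 nm; fitted both ways against DMSO so a hit may be loss or gain of signal.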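 On AC50: PBMC superantigen activated with SEB plus TSST-1 one hour after compound addition.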 The settings on record: primary human HUVEC with PBMC. Summed up: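 HUVEC/PBMC co-culture; PBMC exposed to chemical 1 h before SEB and TSST-1 activation (20 ng/mL each), incubated 90 h, then Alamar Blue 6 h, fluorescence 546/580 nm. Bidirectional fit versus DMSO baseline.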

Experiment [4] in a line: BSK_SAg_Proliferation: Cell Proliferation Assessment in the BioMAP Diversity Plus: SAg Assay (AID 2283095).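 Further: relative cell number as total protein by SRB absorbance in sub-confluent culture.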 Particulars: primary human HUVEC with PBMC. The essentials: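 Human umbilical vein endothelial cells co-cultured with peripheral blood mononuclear cells; total protein measured by sulforhodamine B staining (0.1% SRB after 10% TCA fixation), absorbance at 560 nm, at 96 h. Bidirectional fit against DMSO baseline.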

Experiment [5] is described as follows: BSK_SAg_SRB: Viability Assessment in the BioMAP Diversity Plus: SAg Assay (AID 2283096).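 Further: cells read one day after compound addition; hits may be either gain or loss of signal compared with DMSO.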 The settings on record: primary human HUVEC with PBMC. Summed up: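 Human umbilical vein endothelial cells co-cultured with PBMC, read 24 h after compound dosing. Total protein measured by sulforhodamine B staining (0.1% SRB after 10% TCA fixation, absorbance 560 nm); bidirectional fit versus DMSO baseline.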

In experiment [6] the target is human CYP1A1, CYP1A1 (gene 1543) (UniProt P04798). Briefly: NVS_ADME_hCYP1A1: NovaScreen (NVS) CYP450-related Enzyme Activity (ADME) Assay for human CYP1A1 (AID 2283100; active means hit-call score of the fitted dose curve at least 0.9, where 1 is the maximum). The essentials: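 Inhibition of recombinant CYP1A1 turnover was assessed fluorometrically in a biochemical format 1 h after compound exposure. Testing began at 10 uM in duplicate and progressed to concentration series reaching 20 uM, with on-plate positive and negative controls.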

The target of experiment [7] is human CYP1A2, CYP1A2 (gene 1544) (UniProt P05177). Briefly: NVS_ADME_hCYP1A2: NovaScreen (NVS) CYP450-related Enzyme Activity (ADME) Assay for human CYP1A2 (AID 2283102; active means hit-call score of the fitted dose curve at least 0.9, where 1 is the maximum;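 further: potency for inhibition since loss of fluorescence marks reduced CYP1A2 activity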). Summed up:
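Inhibition scored as decrease in fluorescent product versus acetonitrile negative control. Enzyme: insect-cell recombinant human CYP1A2, substrate-specific, cell-free. Reading at 0.5 h; 10 uM duplicate initial screen with positive and negative controls on every plate.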

In experiment [8] the target is human CYP2J2, CYP2J2 (gene 1573) (UniProt P51589). Nature of the experiment: NVS_ADME_hCYP2J2: NovaScreen (NVS) CYP450-related Enzyme Activity (ADME) Assay for human CYP2J2 (AID 2283106; active means hit-call score of the fitted dose curve at least 0.9, where 1 is the maximum). Summed up: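 Cell-free assay of recombinant CYP2J2 with a fluorogenic substrate, read 1 h after dosing; loss of signal versus acetonitrile. Primary screen at 10 uM in duplicate, then concentration-response up to 20 uM for chemicals passing threshold (e.g., 30% inhibition).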

Experiment [9] concerns the target Cytochrome P450 3A4 (Homo sapiens) (UniProt P08684). Briefly: NVS_ADME_hCYP3A4: NovaScreen (NVS) CYP450-related Enzyme Activity (ADME) Assay for human CYP3A4 (AID 2283110; active means hit-call score of the fitted dose curve at least 0.9, where 1 is the maximum). The essentials: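 Cell-free recombinant enzyme expressed in insect cells; fluorescent substrate turnover read after 0.33 h, acetonitrile as negative control. Primary screen in duplicate at 10 uM, actives then tested in concentration series.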

Experiment [10] deals with rat CYP1A2, Cyp1a2 (gene 24297) (UniProt P04799). Nature of the experiment: NVS_ADME_rCYP1A2: NovaScreen (NVS) CYP450-related Enzyme Activity (ADME) Assay for rat CYP1A2 (AID 2283115; active means hit-call score of the fitted dose curve at least 0.9, where 1 is the maximum). Summed up:
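Cell-free recombinant rat enzyme with fluorogenic substrate, read by fluorescence intensity 1 hour after dosing. Loss of signal versus acetonitrile negative control; primary screen at 10 uM in duplicate, actives followed in concentration series.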

Experiment [11] addresses human CYP19A1, CYP19A1 (gene 1588) (UniProt P11511). Nature of the experiment: NVS_ADME_hCYP19A1: NovaScreen (NVS) CYP450-related Enzyme Activity (ADME) Assay for human CYP19A1 (AID 2283098; active means hit-call score of the fitted dose curve at least 0.9, where 1 is the maximum;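 further: potency for inhibitors seen as loss of fluorescent enzyme signal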). Summed up: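 Recombinant enzyme in a cell-free format, read 0.5 h after dosing by fluorescence from a fluorogenic substrate. Loss of signal was fitted against acetonitrile as baseline. Primary screen in duplicate at 10 uM, actives then tested in concentration series.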

Read-out in experiment [12]: Interleukin-8 (IL8), CXCL8 (gene 3576)
Briefly: BSK_SAg_IL8: BioMAP Diversity Plus: SAg Assay for Interleukin-8 (IL8) Biomarker Activity (AID 2283094). The settings on record: primary human HUVEC with PBMC; actives raise or lower the signal. Summed up:
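Human umbilical vein endothelial cells co-cultured with peripheral blood mononuclear cells; IL-8 measured by ELISA 24 h after chemical dosing. Bidirectional concentration-response fitting used DMSO as negative control and activity baseline.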

Experiment [13] concerns the target Cytochrome P450 2C19 (Homo sapiens) (UniProt P33261). Briefly: NVS_ADME_hCYP2C19: NovaScreen (NVS) CYP450-related Enzyme Activity (ADME) Assay for human CYP2C19 (AID 2283113; active means hit-call score of the fitted dose curve at least 0.9, where 1 is the maximum;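 further: potency for inhibition seen as loss of fluorescent signal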). The essentials: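 Biochemical CYP2C19 inhibition screen: insect-cell recombinant protein plus fluorescent substrate, 1 h, fluorescence intensity. Acetonitrile defined baseline activity. Single 10 uM concentration in duplicate, with concentration-response follow-up for actives.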

The target in experiment [14] is human CYP4F12, CYP4F12 (gene 66002) (UniProt Q9HCS2). Nature of the experiment: NVS_ADME_hCYP4F12: NovaScreen (NVS) CYP450-related Enzyme Activity (ADME) Assay for human CYP4F12 (AID 2283111; active means hit-call score of the fitted dose curve at least 0.9, where 1 is the maximum). The essentials:
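Cell-free fluorescence assay of recombinant human CYP4F12 activity on a specific substrate, read 0.5 h after dosing. Primary screen in duplicate at 10 uM, then concentration series for actives; loss of signal fitted against acetonitrile negative control.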

Experiment [15] deals with human CYP2B6, CYP2B6 (gene 1555) (UniProt P20813). Nature of the experiment: NVS_ADME_hCYP2B6: NovaScreen (NVS) CYP450-related Enzyme Activity (ADME) Assay for human CYP2B6 (AID 2283101; active means hit-call score of the fitted dose curve at least 0.9, where 1 is the maximum). The essentials: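 Cell-free recombinant enzyme assay with a fluorogenic substrate; fluorescence intensity read 1 hour after dosing. Loss of signal relative to acetonitrile negative control indicates inhibition. Primary screen run in duplicate at 10 uM, actives then tested in concentration series.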

Experiment [16] deals with human CYP2C9, CYP2C9 (gene 1559) (UniProt P11712). Nature of the experiment: NVS_ADME_hCYP2C9: NovaScreen (NVS) CYP450-related Enzyme Activity (ADME) Assay for human CYP2C9 (AID 2283108; active means hit-call score of the fitted dose curve at least 0.9, where 1 is the maximum). Summed up: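 Recombinant human CYP2C9 expressed in SF9 cells, fluorogenic substrate, fluorescence read 0.75 h after dosing. Chemicals first run in duplicate at 10 uM, with actives followed in concentration series; loss of signal versus acetonitrile baseline.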

Records with an inconclusive call do not appear. Active and inactive are the calls of the source. How the source made its calls, unless noted: active means hit-call score of the fitted dose curve at least 0.9, where 1 is the maximum; inactive means score below 0.9.

Sequence of E-selectin (Homo sapiens) (P16581 whole entry, looked up): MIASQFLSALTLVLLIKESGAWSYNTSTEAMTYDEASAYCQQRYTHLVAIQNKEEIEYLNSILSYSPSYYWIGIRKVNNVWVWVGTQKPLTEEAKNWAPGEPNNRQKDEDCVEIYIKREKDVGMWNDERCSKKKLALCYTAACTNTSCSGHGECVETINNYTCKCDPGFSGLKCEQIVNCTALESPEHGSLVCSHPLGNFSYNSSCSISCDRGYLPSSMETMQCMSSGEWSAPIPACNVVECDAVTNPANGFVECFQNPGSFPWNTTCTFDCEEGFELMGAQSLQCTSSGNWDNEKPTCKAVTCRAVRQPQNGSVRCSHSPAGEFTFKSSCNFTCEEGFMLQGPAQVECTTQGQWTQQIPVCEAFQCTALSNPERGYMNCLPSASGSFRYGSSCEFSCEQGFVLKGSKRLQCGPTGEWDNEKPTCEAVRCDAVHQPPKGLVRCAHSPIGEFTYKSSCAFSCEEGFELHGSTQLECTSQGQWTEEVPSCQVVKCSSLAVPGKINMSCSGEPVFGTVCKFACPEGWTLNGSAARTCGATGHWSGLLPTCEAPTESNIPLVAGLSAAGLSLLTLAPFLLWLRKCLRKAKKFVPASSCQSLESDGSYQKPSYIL
Sequence of Cytochrome P450 3A4 (Homo sapiens) (P08684 whole entry, looked up): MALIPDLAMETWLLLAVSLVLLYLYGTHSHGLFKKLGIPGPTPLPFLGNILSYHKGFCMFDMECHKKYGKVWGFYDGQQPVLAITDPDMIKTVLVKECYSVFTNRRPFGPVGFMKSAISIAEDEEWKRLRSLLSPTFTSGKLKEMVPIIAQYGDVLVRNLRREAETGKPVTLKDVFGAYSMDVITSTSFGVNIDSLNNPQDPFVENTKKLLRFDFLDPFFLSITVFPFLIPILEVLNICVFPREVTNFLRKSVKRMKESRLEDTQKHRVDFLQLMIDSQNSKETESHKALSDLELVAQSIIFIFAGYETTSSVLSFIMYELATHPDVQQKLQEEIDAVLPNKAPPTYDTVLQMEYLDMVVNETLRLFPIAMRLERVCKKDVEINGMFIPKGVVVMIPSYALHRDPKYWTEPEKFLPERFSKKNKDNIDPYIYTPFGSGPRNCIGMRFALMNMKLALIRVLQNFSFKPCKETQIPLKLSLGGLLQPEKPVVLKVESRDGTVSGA
Sequence of human CYP1A2, CYP1A2 (gene 1544) (P05177 whole entry, looked up): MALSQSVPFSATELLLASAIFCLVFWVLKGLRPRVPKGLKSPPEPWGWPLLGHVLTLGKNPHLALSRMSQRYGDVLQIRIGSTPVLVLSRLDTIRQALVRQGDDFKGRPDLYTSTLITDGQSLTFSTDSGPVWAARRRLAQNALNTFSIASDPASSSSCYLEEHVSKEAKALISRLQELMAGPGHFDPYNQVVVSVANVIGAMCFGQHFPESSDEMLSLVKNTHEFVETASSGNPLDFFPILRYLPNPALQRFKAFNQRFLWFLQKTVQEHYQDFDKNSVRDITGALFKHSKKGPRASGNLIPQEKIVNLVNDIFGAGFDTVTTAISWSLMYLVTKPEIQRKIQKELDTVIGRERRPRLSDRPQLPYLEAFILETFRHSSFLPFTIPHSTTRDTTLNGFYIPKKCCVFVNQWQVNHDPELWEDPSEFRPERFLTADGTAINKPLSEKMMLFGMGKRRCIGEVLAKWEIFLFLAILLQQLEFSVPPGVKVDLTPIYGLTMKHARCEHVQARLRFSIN
Sequence of human CYP1A1, CYP1A1 (gene 1543) (P04798 whole entry, looked up): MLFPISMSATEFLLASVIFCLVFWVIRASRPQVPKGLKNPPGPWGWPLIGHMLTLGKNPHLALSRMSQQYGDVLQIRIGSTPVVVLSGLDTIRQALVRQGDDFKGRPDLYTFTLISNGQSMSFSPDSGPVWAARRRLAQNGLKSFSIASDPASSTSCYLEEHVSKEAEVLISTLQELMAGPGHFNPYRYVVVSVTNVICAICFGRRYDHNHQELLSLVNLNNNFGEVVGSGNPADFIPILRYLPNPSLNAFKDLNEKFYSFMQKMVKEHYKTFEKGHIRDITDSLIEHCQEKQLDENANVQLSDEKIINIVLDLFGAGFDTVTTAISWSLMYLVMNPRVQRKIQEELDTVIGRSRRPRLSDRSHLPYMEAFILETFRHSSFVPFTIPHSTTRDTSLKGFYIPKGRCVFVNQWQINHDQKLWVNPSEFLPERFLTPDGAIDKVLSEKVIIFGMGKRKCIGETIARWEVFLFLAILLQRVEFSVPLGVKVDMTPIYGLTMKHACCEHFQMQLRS
Sequence of human CYP19A1, CYP19A1 (gene 1588) (P11511 whole entry, looked up): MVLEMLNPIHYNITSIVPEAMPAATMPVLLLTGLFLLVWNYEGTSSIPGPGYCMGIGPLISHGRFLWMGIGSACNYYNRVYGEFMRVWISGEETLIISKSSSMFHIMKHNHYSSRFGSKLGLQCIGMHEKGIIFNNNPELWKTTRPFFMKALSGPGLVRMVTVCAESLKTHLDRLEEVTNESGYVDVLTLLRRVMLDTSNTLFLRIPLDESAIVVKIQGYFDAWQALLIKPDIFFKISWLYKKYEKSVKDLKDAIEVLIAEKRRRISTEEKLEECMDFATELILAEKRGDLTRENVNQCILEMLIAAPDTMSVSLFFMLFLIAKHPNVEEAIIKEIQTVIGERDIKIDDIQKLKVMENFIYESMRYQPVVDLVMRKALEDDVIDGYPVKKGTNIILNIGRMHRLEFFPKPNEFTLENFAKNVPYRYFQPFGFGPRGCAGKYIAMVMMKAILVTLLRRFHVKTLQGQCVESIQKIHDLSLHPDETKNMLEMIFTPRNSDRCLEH
Sequence of rat CYP1A2, Cyp1a2 (gene 24297) (P04799 whole entry, looked up): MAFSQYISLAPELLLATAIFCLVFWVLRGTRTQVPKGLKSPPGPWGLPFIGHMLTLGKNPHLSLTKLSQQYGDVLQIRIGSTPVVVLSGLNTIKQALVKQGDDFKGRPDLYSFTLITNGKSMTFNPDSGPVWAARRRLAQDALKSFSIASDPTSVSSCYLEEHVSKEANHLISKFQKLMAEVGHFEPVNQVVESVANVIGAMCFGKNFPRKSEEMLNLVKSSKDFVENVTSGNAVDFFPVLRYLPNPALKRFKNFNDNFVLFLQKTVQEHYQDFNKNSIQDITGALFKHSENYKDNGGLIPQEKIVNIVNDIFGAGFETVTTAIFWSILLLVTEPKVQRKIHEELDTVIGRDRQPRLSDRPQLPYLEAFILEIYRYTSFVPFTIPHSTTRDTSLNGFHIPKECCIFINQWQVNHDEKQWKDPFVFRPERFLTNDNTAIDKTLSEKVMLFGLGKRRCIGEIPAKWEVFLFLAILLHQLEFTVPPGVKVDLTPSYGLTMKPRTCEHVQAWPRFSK
Sequence of human CYP2C9, CYP2C9 (gene 1559) (P11712 whole entry, looked up): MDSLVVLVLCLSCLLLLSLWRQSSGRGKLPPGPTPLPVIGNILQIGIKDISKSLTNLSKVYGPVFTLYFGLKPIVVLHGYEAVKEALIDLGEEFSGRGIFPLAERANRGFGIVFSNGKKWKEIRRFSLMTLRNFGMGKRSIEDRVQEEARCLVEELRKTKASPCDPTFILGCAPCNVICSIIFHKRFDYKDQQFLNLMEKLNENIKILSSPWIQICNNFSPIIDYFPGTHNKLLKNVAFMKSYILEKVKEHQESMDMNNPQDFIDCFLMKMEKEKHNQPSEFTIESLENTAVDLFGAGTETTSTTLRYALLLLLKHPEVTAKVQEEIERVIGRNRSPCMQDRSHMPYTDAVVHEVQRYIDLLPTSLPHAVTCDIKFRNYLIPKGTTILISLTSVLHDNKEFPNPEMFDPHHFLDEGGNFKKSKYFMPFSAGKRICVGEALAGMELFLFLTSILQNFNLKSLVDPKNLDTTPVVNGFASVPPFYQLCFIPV
Sequence of human CYP2J2, CYP2J2 (gene 1573) (P51589 whole entry, looked up): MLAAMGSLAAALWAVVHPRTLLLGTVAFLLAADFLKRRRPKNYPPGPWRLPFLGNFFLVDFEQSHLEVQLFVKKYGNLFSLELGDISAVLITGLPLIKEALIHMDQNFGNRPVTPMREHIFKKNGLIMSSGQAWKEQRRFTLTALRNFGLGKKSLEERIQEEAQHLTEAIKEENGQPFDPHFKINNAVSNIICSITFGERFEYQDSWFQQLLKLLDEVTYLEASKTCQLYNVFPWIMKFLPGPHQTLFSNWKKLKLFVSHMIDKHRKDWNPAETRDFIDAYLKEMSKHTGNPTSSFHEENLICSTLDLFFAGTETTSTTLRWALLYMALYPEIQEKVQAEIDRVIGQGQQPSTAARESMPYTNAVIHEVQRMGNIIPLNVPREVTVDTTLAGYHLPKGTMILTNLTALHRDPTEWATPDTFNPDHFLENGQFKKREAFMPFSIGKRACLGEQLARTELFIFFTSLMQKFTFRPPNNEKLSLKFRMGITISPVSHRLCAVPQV
Sequence of human CYP2B6, CYP2B6 (gene 1555) (P20813 whole entry, looked up): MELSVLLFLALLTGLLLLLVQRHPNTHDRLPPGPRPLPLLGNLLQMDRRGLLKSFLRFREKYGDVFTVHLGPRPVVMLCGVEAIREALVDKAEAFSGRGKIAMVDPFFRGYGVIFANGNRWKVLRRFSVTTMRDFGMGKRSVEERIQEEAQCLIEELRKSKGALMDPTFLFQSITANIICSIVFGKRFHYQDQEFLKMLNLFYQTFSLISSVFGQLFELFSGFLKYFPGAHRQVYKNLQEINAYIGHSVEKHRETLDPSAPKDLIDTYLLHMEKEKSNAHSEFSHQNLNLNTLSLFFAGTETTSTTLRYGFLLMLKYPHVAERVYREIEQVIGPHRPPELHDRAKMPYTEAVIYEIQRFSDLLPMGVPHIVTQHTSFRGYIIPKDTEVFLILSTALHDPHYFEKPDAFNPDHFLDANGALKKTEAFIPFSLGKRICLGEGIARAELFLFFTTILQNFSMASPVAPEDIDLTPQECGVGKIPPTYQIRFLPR

Regarding `CCOP(=S)(S)OCC`, the result in [1], in experiment [2], in experiment [3], in experiment [4] and in [5] was inactive.
Regarding `CCOP(=S)(NC(C)C)Oc1ccccc1C(=O)OC(C)C` (centres undefined), the outcome in experiment [1], in [2], in experiment [3], in experiment [4] and in [5] was inactive.
Take `CC1(C)CN=C(NN=C(/C=C/c2ccc(C(F)(F)F)cc2)/C=C/c2ccc(C(F)(F)F)cc2)NC1`: the outcome in experiment [6] and in experiment [9] was inactive. The AC50 – broadly, the concentration at which the activity in the assay is half-maximal – in experiment [7] is 12.9 µM (active); in experiment [8] it was 5.19 µM (active).
On to `c1ccc2c(c1)sc1ccccc12`, for which the result in [1], in experiment [2], in experiment [3], in [4], in [5] and in experiment [10] was inactive.
Consider `O=S(=O)(c1ccc(O)cc1)c1ccc(O)cc1`, for which the half-maximal activity concentration (AC50) in experiment [11] is 8.81 µM (active).
For `Cc1ccc(O)cc1C`, the outcome in experiment [1], in experiment [2], in [4] and in experiment [5] was inactive.
On to `C=CC(=O)OCC(CC)(COC(=O)C=C)COC(=O)C=C`, for which the AC50 in [1] was 2.6 µM (active); in [2], 1.36 µM (active); in experiment [3], 2.93 µM (active); in experiment [12], 1.7 µM (active); in [4] it was 0.587 µM (active); in experiment [5] it was 3.38 µM (active). In addition, the AC50 in [13] is 2.4 µM (active).
Take `O=c1ssc(Cl)c1Cl`: the half-maximal activity concentration (AC50) in [1] was 5.35 µM (active); in [2], 4.28 µM (active); in experiment [3], 4.21 µM (active); in experiment [4], 1.94 µM (active); in experiment [5], 6.23 µM (active).
As to `O=P1(N(CCCl)CCCl)NCCCO1` (centres undefined), the outcome in [1], in experiment [2], in experiment [3], in [12], in experiment [4] and in experiment [5] was inactive. In addition, in [14], the compound was classed as inactive.
Consider `CCOP(=S)(Oc1ccc([N+](=O)[O-])cc1)c1ccccc1` (centres undefined), for which the result in experiment [1], in experiment [2], in experiment [3] and in [5] was inactive. Also, the AC50 in experiment [4] was 22.6 µM (active); in experiment [15], 4.41 µM (active); in experiment [7], 5.08 µM (active); in [16], 5.15 µM (active); in [9], 3.84 µM (active); in experiment [13], 0.198 µM (active).
With `Cc1c([N+](=O)[O-])cc2c(c1[N+](=O)[O-])C(C)(C)CC2(C)C`, the outcome in [1], in experiment [2] and in experiment [5] was inactive. In addition, the results for the AC50 in experiment [3] and in experiment [4] were 15.3 µM (active) and 7.41 µM (active), respectively.
For `CCOS(=O)(=O)OCC`, the result in experiment [1], in [2], in experiment [3], in experiment [4] and in experiment [5] was inactive.
As for `O=C(O)C(F)(F)OC(F)(F)C(F)(F)OC(F)(F)F`, the result in experiment [1], in [2], in experiment [3], in experiment [4] and in experiment [5] was inactive.
